From PubChem BioAssay AID504452 (The Scripps Research Institute Molecular Screening Center, 2011) come the findings set out here.

Each structure is given as a SMILES string. Calls of active or inactive are those of the source. Rule as the data show it: active = activation above about 85%; inactive = the rest.

The target in the experiment is Peroxisome proliferator-activated receptor gamma (Homo sapiens) (UniProt P37231). Briefly: partial agonism at human PPARgamma receptor – cell-based, luciferase reporter, luminescence, primary screen (AID 504452).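 Also: Cos-1 cells carrying PPARgamma and a response element luciferase reporter.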 Particulars: cell-based PPARg luciferase reporter, at 5 µM, stronger effect = higher value; activation (% of full agonist control): measured here: relative to full agonist control. (A reporter such as luciferase makes a cellular process visible.)
Peroxisome proliferator-activated receptor gamma (Homo sapiens), sequence (P37231 whole entry, looked up): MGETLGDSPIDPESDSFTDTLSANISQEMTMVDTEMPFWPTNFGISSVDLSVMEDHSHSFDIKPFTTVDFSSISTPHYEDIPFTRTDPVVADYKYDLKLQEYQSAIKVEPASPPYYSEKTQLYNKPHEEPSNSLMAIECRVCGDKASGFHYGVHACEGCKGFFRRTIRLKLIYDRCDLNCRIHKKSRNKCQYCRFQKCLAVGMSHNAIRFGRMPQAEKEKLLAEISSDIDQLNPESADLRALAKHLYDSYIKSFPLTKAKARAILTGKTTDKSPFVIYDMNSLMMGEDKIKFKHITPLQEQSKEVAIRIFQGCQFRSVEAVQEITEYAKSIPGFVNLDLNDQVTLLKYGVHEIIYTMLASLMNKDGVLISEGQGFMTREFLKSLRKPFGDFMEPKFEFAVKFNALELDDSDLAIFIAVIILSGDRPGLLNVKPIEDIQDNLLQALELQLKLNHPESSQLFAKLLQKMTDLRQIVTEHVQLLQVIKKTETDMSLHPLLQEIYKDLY

As to `O=C(O)COc1ccccc1/C=C1\C(=O)NC(=O)N(CCC2=CCCCC2)C1=O`, the activation (% of full agonist control) was found to be 33.7% and the activation (% of partial agonist control) was 74.6% (inactive).

Regarding `CC(=O)Nc1cc(C(=O)N2CCC3(CC2)OCCO3)ccc1Sc1ccc(F)cc1`, the activation (% of full agonist control) stood at 37.4% and the activation (% of partial agonist control) is 82.7% (inactive).
